Positions count from the first letter of the chain named. The full ranking holds about 16,000 sequences; the median of “ka relative to ugcaugu” is about 0.096, and the highest 2% start at about 0.35. For the sample, the highest values were picked, then their nearest neighbours and some sequences at random.
T1: RBFOX1 RRM RbFoxmut (Fox-RRM*) (Homo sapiens, UniProt Q9NWB1 109-208, R118D;E147R;N151S;E152T)
T1 sequence: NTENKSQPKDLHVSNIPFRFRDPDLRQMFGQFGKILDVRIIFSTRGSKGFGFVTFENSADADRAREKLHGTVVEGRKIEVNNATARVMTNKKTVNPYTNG

B1: ACGGAAU (DNA:RNA)
RNA: GGGAGACCGGAAUUCAGAUUGUCCACGGAAUUUAAAUCCCGUCGUAGCCACCA
DNA 1: CAATCTGAATTCCGGTCTCCC
DNA 2: TGGTGGCTACGACGGGATT
B2: AUGUUAC (DNA:RNA)
RNA: B1 RNA with C26U, G28U, A29U, U31C
DNA 1: CAATCTGAATTCCGGTCTCCC
DNA 2: TGGTGGCTACGACGGGATT
B3: CGGGGCG (DNA:RNA)
RNA: B1 RNA with A25C, C26G, A29G, A30C, U31G
DNA 1: CAATCTGAATTCCGGTCTCCC
DNA 2: TGGTGGCTACGACGGGATT
B4: AAGAAUG (DNA:RNA)
RNA: B1 RNA with C26A, G28A, A30U, U31G
DNA 1: CAATCTGAATTCCGGTCTCCC
DNA 2: TGGTGGCTACGACGGGATT
B5: GGGAAUG (DNA:RNA)
RNA: B1 RNA with A25G, C26G, G28A, A30U, U31G
DNA 1: CAATCTGAATTCCGGTCTCCC
DNA 2: TGGTGGCTACGACGGGATT
B6: GUUAAUG (DNA:RNA)
RNA: B1 RNA with A25G, C26U, G27U, G28A, A30U, U31G
DNA 1: CAATCTGAATTCCGGTCTCCC
DNA 2: TGGTGGCTACGACGGGATT
B7: AGAUUGU (DNA:RNA)
RNA: B1 RNA with C26G, G27A, G28U, A29U, A30G
DNA 1: CAATCTGAATTCCGGTCTCCC
DNA 2: TGGTGGCTACGACGGGATT
B8: AGAAAUG (DNA:RNA)
RNA: B1 RNA with C26G, G27A, G28A, A30U, U31G
DNA 1: CAATCTGAATTCCGGTCTCCC
DNA 2: TGGTGGCTACGACGGGATT
B9: AAGAUUG (DNA:RNA)
RNA: B1 RNA with C26A, G28A, A29U, A30U, U31G
DNA 1: CAATCTGAATTCCGGTCTCCC
DNA 2: TGGTGGCTACGACGGGATT
B10: AAGAGAA (DNA:RNA)
RNA: B1 RNA with C26A, G28A, A29G, U31A
DNA 1: CAATCTGAATTCCGGTCTCCC
DNA 2: TGGTGGCTACGACGGGATT
B11: GGAAAUG (DNA:RNA)
RNA: B1 RNA with A25G, C26G, G27A, G28A, A30U, U31G
DNA 1: CAATCTGAATTCCGGTCTCCC
DNA 2: TGGTGGCTACGACGGGATT
B12: GAGUAUG (DNA:RNA)
RNA: B1 RNA with A25G, C26A, G28U, A30U, U31G
DNA 1: CAATCTGAATTCCGGTCTCCC
DNA 2: TGGTGGCTACGACGGGATT
B13: GAGAGUA (DNA:RNA)
RNA: B1 RNA with A25G, C26A, G28A, A29G, A30U, U31A
DNA 1: CAATCTGAATTCCGGTCTCCC
DNA 2: TGGTGGCTACGACGGGATT
B14: GAGUAUC (DNA:RNA)
RNA: B1 RNA with A25G, C26A, G28U, A30U, U31C
DNA 1: CAATCTGAATTCCGGTCTCCC
DNA 2: TGGTGGCTACGACGGGATT
B15: AGAAUGU (DNA:RNA)
RNA: B1 RNA with C26G, G27A, G28A, A29U, A30G
DNA 1: CAATCTGAATTCCGGTCTCCC
DNA 2: TGGTGGCTACGACGGGATT
B16: UCAUCAU (DNA:RNA)
RNA: B1 RNA with A25U, G27A, G28U, A29C
DNA 1: CAATCTGAATTCCGGTCTCCC
DNA 2: TGGTGGCTACGACGGGATT
B17: UGCGCUU (DNA:RNA)
RNA: B1 RNA with A25U, C26G, G27C, A29C, A30U
DNA 1: CAATCTGAATTCCGGTCTCCC
DNA 2: TGGTGGCTACGACGGGATT
B18: AUGACGC (DNA:RNA)
RNA: B1 RNA with C26U, G28A, A29C, A30G, U31C
DNA 1: CAATCTGAATTCCGGTCTCCC
DNA 2: TGGTGGCTACGACGGGATT
B19: CACUACU (DNA:RNA)
RNA: B1 RNA with A25C, C26A, G27C, G28U, A30C
DNA 1: CAATCTGAATTCCGGTCTCCC
DNA 2: TGGTGGCTACGACGGGATT
B20: CAUAUAU (DNA:RNA)
RNA: B1 RNA with A25C, C26A, G27U, G28A, A29U
DNA 1: CAATCTGAATTCCGGTCTCCC
DNA 2: TGGTGGCTACGACGGGATT
B21: CGAAACU (DNA:RNA)
RNA: B1 RNA with A25C, C26G, G27A, G28A, A30C
DNA 1: CAATCTGAATTCCGGTCTCCC
DNA 2: TGGTGGCTACGACGGGATT
B22: CGGAAUG (DNA:RNA)
RNA: B1 RNA with A25C, C26G, G28A, A30U, U31G
DNA 1: CAATCTGAATTCCGGTCTCCC
DNA 2: TGGTGGCTACGACGGGATT
B23: GAGAUUG (DNA:RNA)
RNA: B1 RNA with A25G, C26A, G28A, A29U, A30U, U31G
DNA 1: CAATCTGAATTCCGGTCTCCC
DNA 2: TGGTGGCTACGACGGGATT
B24: ACGAAUC (DNA:RNA)
RNA: B1 RNA with G28A, A30U, U31C
DNA 1: CAATCTGAATTCCGGTCTCCC
DNA 2: TGGTGGCTACGACGGGATT
B25: CUAAAUG (DNA:RNA)
RNA: B1 RNA with A25C, C26U, G27A, G28A, A30U, U31G
DNA 1: CAATCTGAATTCCGGTCTCCC
DNA 2: TGGTGGCTACGACGGGATT
B26: GAGCAUG (DNA:RNA)
RNA: B1 RNA with A25G, C26A, G28C, A30U, U31G
DNA 1: CAATCTGAATTCCGGTCTCCC
DNA 2: TGGTGGCTACGACGGGATT
B27: ACGAAUG (DNA:RNA)
RNA: B1 RNA with G28A, A30U, U31G
DNA 1: CAATCTGAATTCCGGTCTCCC
DNA 2: TGGTGGCTACGACGGGATT
B28: GAGAAUG (DNA:RNA)
RNA: B1 RNA with A25G, C26A, G28A, A30U, U31G
DNA 1: CAATCTGAATTCCGGTCTCCC
DNA 2: TGGTGGCTACGACGGGATT
B29: GAGACCG (DNA:RNA)
RNA: B1 RNA with A25G, C26A, G28A, A29C, A30C, U31G
DNA 1: CAATCTGAATTCCGGTCTCCC
DNA 2: TGGTGGCTACGACGGGATT
B30: GUAAAUG (DNA:RNA)
RNA: B1 RNA with A25G, C26U, G27A, G28A, A30U, U31G
DNA 1: CAATCTGAATTCCGGTCTCCC
DNA 2: TGGTGGCTACGACGGGATT
B31: ACGAUUG (DNA:RNA)
RNA: B1 RNA with G28A, A29U, A30U, U31G
DNA 1: CAATCTGAATTCCGGTCTCCC
DNA 2: TGGTGGCTACGACGGGATT
B32: GAGAGCA (DNA:RNA)
RNA: B1 RNA with A25G, C26A, G28A, A29G, A30C, U31A
DNA 1: CAATCTGAATTCCGGTCTCCC
DNA 2: TGGTGGCTACGACGGGATT
B33: GAGCAUC (DNA:RNA)
RNA: B1 RNA with A25G, C26A, G28C, A30U, U31C
DNA 1: CAATCTGAATTCCGGTCTCCC
DNA 2: TGGTGGCTACGACGGGATT

These binders were tested against T1, RBFOX1 RRM RbFoxmut (Fox-RRM*) (assay: EMSA; HiTS-Eq, 1 nM pool, 10 min; buffer printed only for the single-RNA assays: 10 mM Tris pH 7.5, 150 mM NaCl, 3.4 mM EDTA, 0.001% NP-40, 30 C). Settings: tags: His6 N-terminal (pET28a); label: 5' 32P.
How it was run: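 A pool of RNA with 7 randomized nucleotides, 5′-radiolabelled and with DNA-annealed flanks, was equilibrated at 1 nM for 10 min in 50 µL with purified RbFox RRM, wild type or mutant, across increasing protein concentrations. Free RNA was separated by 8% native PAGE, excised, reverse-transcribed, barcoded by PCR and sequenced. Relative association constants were obtained from read-count changes of each RNA species versus the control reaction and normalised to the cognate motif.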
With B1 the binding signal was 0.115 KA relative to UGCAUGU. With B2 the binding signal was 0.161 KA relative to UGCAUGU. For B3, the binding signal was 0.16 KA relative to UGCAUGU. In the case of B4, the binding signal is reported as 1.07 KA relative to UGCAUGU. For B5, the binding signal was 1.15 KA relative to UGCAUGU. In the case of B6, the binding signal is reported as 0.138 KA relative to UGCAUGU. For B7, the binding signal was 0.222 KA relative to UGCAUGU. For B8, the binding signal was 0.121 KA relative to UGCAUGU. With B9 the binding signal was 0.223 KA relative to UGCAUGU. With B10 the binding signal was 0.115 KA relative to UGCAUGU. In the case of B11, the binding signal is reported as 0.177 KA relative to UGCAUGU. With B12 the binding signal was 0.795 KA relative to UGCAUGU. With B13 the binding signal was 0.143 KA relative to UGCAUGU. For B14, the binding signal was 0.237 KA relative to UGCAUGU. For B15, the binding signal was 0.798 KA relative to UGCAUGU. B16 was tested, and the binding signal was 0.0991 KA relative to UGCAUGU. B17 was tested, and the binding signal was 0.095 KA relative to UGCAUGU. With B18 the binding signal was 0.0829 KA relative to UGCAUGU. For B19, the binding signal was 0.0793 KA relative to UGCAUGU. With B20 the binding signal was 0.114 KA relative to UGCAUGU. In the case of B21, the binding signal is reported as 0.0571 KA relative to UGCAUGU. With B22 the binding signal was 1.43 KA relative to UGCAUGU. For B23, the binding signal was 0.314 KA relative to UGCAUGU. B24 was tested, and the binding signal was 0.283 KA relative to UGCAUGU. For B25, the binding signal was 0.0852 KA relative to UGCAUGU. For B26, the binding signal was 1.12 KA relative to UGCAUGU. In the case of B27, the binding signal is reported as 1.2 KA relative to UGCAUGU. With B28 the binding signal was 1.5 KA relative to UGCAUGU. With B29 the binding signal was 0.0845 KA relative to UGCAUGU. For B30, the binding signal was 0.125 KA relative to UGCAUGU. For B31, the binding signal was 0.234 KA relative to UGCAUGU. B32 was tested, and the binding signal was 0.151 KA relative to UGCAUGU. With B33 the binding signal was 0.278 KA relative to UGCAUGU.

From paper PMC9911399, “Two distinct binding modes provide the RNA-binding protein RbFox with extraordinary sequence specificity”
